Compound activity deposited in PubChem by National Center for Advancing Translational Sciences (NCATS).
HP1b binding inh – HP1-beta chromodomain-methylated histone interaction inhibition | Potency, µM (titrated, usually from 114 µM), inactives show at the highest dose activity change, negative = inhibition, hits mostly inhibitors | AlphaScreen HP1-beta / biotin-H3K9me3 peptide binding | 390,000 tested, 0.56% active; also: potency is read from the fitted curve at half-maximal effect; nearly all actives have a fitted effect of over 70% in size
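Compound inhibition of the preformed complex between 50 nM HP1-beta and 50 nM biotinylated H3K9me3 peptide was read by AlphaScreen. Buffer was PBS pH 7.4 with 0.01% Tween-20. Incubations ran 30 min at room temperature, with 10 ug/mL donor/acceptor beads.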
BAZ2B block – inhibitors of human BAZ2B bromodomain. AlphaScreen BAZ2B-H3K14Ac peptide displacement. Q9UIF8. Potency, µM (series often up to 114 µM), inactives show at the top dose activity change, negative = inhibition, actives largely listed as inhibitors. 360,000 tested, 4.4% active; also: potency is read from the fitted curve at half-maximal effect; % is scaled to controls: 0 for no effect and ±100 for the full control effect; nearly all actives have a fitted effect of over 60% in size
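Multi-concentration screen (max 110 uM) measuring displacement of acetylated histone H3 peptide from BAZ2B by AlphaScreen, using 50 nM protein, 50 nM peptide and 10 ug/mL streptavidin donor plus Ni-chelate acceptor beads.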
Six1-Eya2 inh – Six1/Eya2 interaction inhibition. 360,000 tested, 0.56% active. Q15475+O00167. activity change, % (concentration not given with the values). AID 651725. AlphaScreen GST-Six1/His-Eya2 binding, biochemical; hits give low values; in the data active = activity change below about -65%; inconclusive = mostly about -30% to -63%; also: % is scaled to controls: 0 for no effect and ±100 for the full control effect
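Compounds are tested against tagged Six1 and Eya2 proteins bridged by glutathione donor and nickel acceptor beads; after a one-hour incubation at 37 °C without light, AlphaScreen emission is recorded.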
G9a inh – G9a (human) methyltransferase inhibition | Q96KQ7 | Potency, µM (top dose mostly 102 µM), without a hit: at the highest dose activity, negative = inhibition, most hits filed as inhibitors | 350,000 tested, 8.8% active | AID 504332 | G9a H3K9 monomethylation, AlphaScreen, 2 h; also: potency is read from the fitted curve at half-maximal effect; % is scaled to controls: 0 for no effect and ±100 for the full control effect; nearly all actives have a fitted effect of over 75% in size
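Signal arises when biotinylated H3K9 peptide, once monomethylated, bridges streptavidin donor and antibody-captured acceptor beads. Enzyme at 20 nM was preincubated 15 min with test compounds; peptide 500 nM and SAM 20 uM then reacted for 2 h.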
JMJD2A Tudor – inhibitors of human JMJD2A Tudor domain; O75164; AlphaScreen JMJD2A-Tudor / H3K4me3 peptide binding; Potency, µM (highest dose often 114 µM), for the others: at the highest dose activity change, negative = inhibition, hits mostly inhibitors; 390,000 tested, 4.4% active; also: potency is read from the fitted curve at half-maximal effect; % is scaled to controls: 0 for no effect and ±100 for the full control effect; nearly all actives have a fitted effect of over 50% in size
Target sequence (O75164 whole entry, looked up, the tested form may be a part): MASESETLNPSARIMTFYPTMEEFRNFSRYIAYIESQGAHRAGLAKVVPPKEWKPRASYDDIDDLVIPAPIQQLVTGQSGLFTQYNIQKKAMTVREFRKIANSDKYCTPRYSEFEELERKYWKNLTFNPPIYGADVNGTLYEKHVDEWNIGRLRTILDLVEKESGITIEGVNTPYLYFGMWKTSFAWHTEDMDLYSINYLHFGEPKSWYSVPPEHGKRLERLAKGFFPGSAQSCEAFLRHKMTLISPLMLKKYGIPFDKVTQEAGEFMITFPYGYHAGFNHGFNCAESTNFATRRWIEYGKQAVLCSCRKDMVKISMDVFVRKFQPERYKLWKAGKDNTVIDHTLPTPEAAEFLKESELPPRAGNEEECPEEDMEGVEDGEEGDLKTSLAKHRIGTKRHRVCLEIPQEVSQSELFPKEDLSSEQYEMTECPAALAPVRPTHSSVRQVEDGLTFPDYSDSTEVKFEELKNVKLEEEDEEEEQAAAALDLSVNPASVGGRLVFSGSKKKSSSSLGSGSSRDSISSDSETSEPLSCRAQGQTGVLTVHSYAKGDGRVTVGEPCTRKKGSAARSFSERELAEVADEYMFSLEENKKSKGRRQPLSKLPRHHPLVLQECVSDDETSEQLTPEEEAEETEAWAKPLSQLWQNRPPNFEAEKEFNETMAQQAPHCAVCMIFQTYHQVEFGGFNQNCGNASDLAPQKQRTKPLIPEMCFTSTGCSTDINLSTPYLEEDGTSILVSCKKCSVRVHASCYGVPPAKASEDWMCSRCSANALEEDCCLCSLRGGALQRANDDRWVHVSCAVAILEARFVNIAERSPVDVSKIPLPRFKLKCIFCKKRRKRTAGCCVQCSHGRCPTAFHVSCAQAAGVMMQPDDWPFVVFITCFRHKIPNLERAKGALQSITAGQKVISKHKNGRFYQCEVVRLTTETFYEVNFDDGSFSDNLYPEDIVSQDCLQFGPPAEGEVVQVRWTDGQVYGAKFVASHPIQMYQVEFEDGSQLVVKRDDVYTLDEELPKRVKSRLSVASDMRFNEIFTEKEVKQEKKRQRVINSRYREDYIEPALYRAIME
CtBP-E1A blk – inhibitors of CtBP/E1A interaction. AlphaScreen GST-E1A/His-CtBP binding, 1536-well; hits give low values. activity change, % (no concentration beside the values). 340,000 tested, 0.49% active; in the data active = activity change below about -65%; inconclusive = mostly about -30% to -63%; also: % is scaled to controls: 0 for no effect and ±100 for the full control effect
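Steps: dispense buffer (Tris pH 8.0, NaCl 300 mM, TCEP 1 mM, BSA, Tween 20); add 5X protein mix (GST-E1A, His-CtBP, 125 nM each); pin 23 nL compound; 2 h at 37 °C, dark; add 5X beads (50 ug/mL); 1 h; read.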
The depositor's hits bear a star; ? = inconclusive; / = no result shown; [ ] = dose if it differs, or a comment. Shown are actives, neighbours in structure and some others; about 10% of the full set was active somewhere. Unless noted, calls follow the shape of the dose curve; as a rule, active = well fitted inhibition curve with a large enough effect; inconclusive = small, poorly fitted or top-dose-only effect; inactive = no such curve, though single readings can be large or run the other way.

SMILES | HP1b binding inh | BAZ2B block | Six1-Eya2 inh | G9a inh | JMJD2A Tudor | CtBP-E1A blk
CCc1ccc2[nH]c(=O)c(C(c3nnnn3CCOC)N3CCN(c4ccc(F)cc4)CC3)cc2c1 (stereo not given) | -20% | ? | 0 | ? | -25%[11.4 µM] | 4
COc1ccc(NC(c2ccccc2)c2ccncc2)cc1 (stereo not given) | 8% | 71µM* | 3 | 7.1µM* | 45µM* | 5
C/C(=N\NC(=O)c1ccccc1C)c1cccc([N+](=O)[O-])c1 | 9% | -18% | 2 | -1%[59 µM] | -7% | -4
Cc1ccc2nc(N3C(=O)C(O)=C(C(=O)c4cc5ccccc5o4)C3c3cccs3)sc2c1 (stereo not given) | -12% | -6% | -11 | 20%[59 µM] | ? | -2
C/C(=N\NC(=O)Cc1ccccc1)c1cccnc1 | 37% | -13% | 3 | 1%[0.501 µM] | -7% | -3
COc1ccccc1N1CCN(C(=O)Nc2ccc([N+](=O)[O-])cc2)CC1 | -4% | -3% | 2 | 0%[59 µM] | -16% | -6
CC(=O)c1ccc(S(=O)(=O)N2CCN(CC(=O)Nc3ccccc3C(=O)NC3CC3)CC2)cc1 | 21% | -4% | 0 | -25%[2.33 µM] | -23% | -3
COc1ccc2c(c1)C(=O)O[C@@H](c1ccccc1)C[C@@H](O)C(=O)CC2 | / | / | 0 | / | / | -2
CC(C)c1nnc(NC(=O)CCS(=O)(=O)c2nc(-c3cccs3)cc(C(F)(F)F)n2)s1 | 30% | 89µM* | 7 | 1.8µM* | -23% | -19
O=C(NCc1cccs1)c1ccc2c(=O)n3nc(Nc4ccccc4)sc3nc2c1 | 56% | -2% | / | 6%[59 µM] | ? | /
O=C(NCc1n[nH]c(=S)n1-c1ccc(Cl)c(Cl)c1)c1cccs1 | 19% | ? | 3 | ? | -14% | 3
N#CC1=C(S)N(c2ccc(F)cc2)C(c2cccs2)NC1=O (stereo not given) | 38% | 5% | 0 | 16µM* | -20%[57.1 µM] | 6
NC(=O)CC(NC(=O)c1cccc(Br)c1)c1ccc(NC2CCCCCCCCCCC2)c([N+](=O)[O-])c1 (stereo not given) | 20% | -34% | 1 | 71µM* | -10% | 3
Cc1cc(C(=O)NNc2cc(Cl)ccc2Cl)no1 | 0% | -1% | -19 | -22% | -25% | 7
COc1ccc(S(=O)(=O)N2CCC(C(=O)NC3CCCC3)CC2)cc1OC | 38% | -1% | 4 | ? | -1% | 3
COCCNC(=S)N/N=C1\CC(C)CC(C)(C)C1 (stereo not given) | 1% | ? | -8 | 50µM* | -25% | -2
CCOC(=O)c1ccc(NC(=O)C2=C(C)C(=O)OC23CCN(C(C)C)CC3)cc1 | 19% | 2% | / | 8%[59 µM] | -17% | /
COC(=O)C(CC(=O)c1ccc(C)cc1)n1nc(C)cc1C (stereo not given) | 46% | -28% | 0 | 79µM* | 1% | /
Cc1ccccc1C(=O)/C=C1/c2ccccc2CC(C)(C)N1C | 26% | 50µM* | -14 | 34%[59 µM] | -26% | 6
CN(C)c1ccc(CNC(=O)c2cc(S(=O)(=O)N3CCOCC3)cn2C)cc1 | 9% | -9% | -2 | 40µM* | -17% | 8
O=C(NCCCn1ccnc1)C(=O)Nc1ccccc1 | ? | -27% | 7 | -8% | 79µM* | 1
Cc1c(C(=O)OCCOC(C)C)[nH]c2c1C(=O)CC(c1ccco1)C2 (stereo not given) | -16% | 50µM* | -12 | 45µM* | ? | -2
Cc1ccc(C)n1Cc1ccc(C(=O)O)cc1 | ? | 16µM* | -71* | 8.9µM* | 0.79µM* | 4
Cc1nc2ccc(S(=O)(=O)N3CCN(S(=O)(=O)c4c(F)cccc4F)CC3)cc2s1 | / | / | / | / | -21% | /
